These results are taken from PubChem BioAssay (NCATS).

Results filed as inconclusive are left out. Values without a mark were called inactive. Activity calls are given as the source filed them. The call rests on the fitted dose curve; in most records, active means well fitted curve in the direction sought with a large enough effect; inconclusive means small, poorly fitted or top-dose-only effect, or another doubt; inactive means no such curve, though single readings can be large; an effect the other way counts as inactive or inconclusive.

A short description of assay [1]: qHTS of pediatric cancer cell lines to identify multiple opportunities for drug repurposing: Primary screen for RD cells (AID 1347104). Further: nearly all actives have a fitted effect of over 55% in size. Further: potency means the concentration at half of the fitted maximal effect. In short, it runs like this: (§1)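 Plated cells (500-1,000 per well, growth media) were allowed to settle for 5 hours, treated with compound dilutions for 48 hours, then lysed with CellTiter-Glo for 15 min at room temperature before luminescence reading.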
In general terms: In qHTS, concentration-response curves come from the screen itself.

A short description of assay [2]: qHTS of pediatric cancer cell lines to identify multiple opportunities for drug repurposing: Primary screen for MG 63 (6-TG R) cells (AID 1347105). Further: nearly all actives have a fitted effect of over 50% in size. Further: potency means the concentration at half of the fitted maximal effect. The gist of the method:
as §1

The nature of assay [3]: qHTS of pediatric cancer cell lines to identify multiple opportunities for drug repurposing: Primary screen for Rh30 cells (AID 1347107). Further: series mostly up to about 46 µM; nearly all actives have a fitted effect of over 75% in size. In short, it runs like this:
(§2)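 Cells (500-1,000/well) in growth media were settled 5 h at 37 degrees C, then given compounds for 48 h. Viability was read as CellTiter-Glo luminescence. Primary runs used MIPE at 11 points (0.78 nM-46 µM) and NPC at 8 points (0.59 nM-46 µM); follow-ups used 11 points.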

Assay [4] is described as follows: qHTS of pediatric cancer cell lines to identify multiple opportunities for drug repurposing: Primary screen for Rh41 cells (AID 1347108). Further: nearly all actives have a fitted effect of over 70% in size. Further: potency means the concentration at half of the fitted maximal effect. The gist of the method: as §1
The nature of assay [5]: qHTS of pediatric cancer cell lines to identify multiple opportunities for drug repurposing: Primary screen for control Hh wild type fibroblast cells (AID 1347106).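 Further: series mostly up to about 46 µM; a drop in luminescence marks cytotoxicity and a rise apparent proliferation; nearly all actives have a fitted effect of over 55% in size.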 The gist of the method:
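Viability after 48 h compound treatment at 37C, 500-1,000 cells/well, read as ATP luminescence with CellTiter-Glo. Primary screens used 11-point (MIPE, 0.78 nM-46 µM) or 8-point (NPC, 0.59 nM-46 µM) final concentrations; follow-up screens used 11-point dilutions.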

Assay [6] can be described thus: qHTS of pediatric cancer cell lines to identify multiple opportunities for drug repurposing: Confirmatory screen for A673 cells (AID 1347110).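 Further: cells exposed to compound for 48 h before the viability read; nearly all actives have a fitted effect of over 65% in size.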 The gist of the method: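 Concentration-response curves came straight from titrations: 11 points (0.78 nM to 46 µM) for MIPE and several concentrations (0.59 nM to 46 µM) for NPC in primary, 11 points in follow-up. Readout: ATP luminescence at 48 h.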

Assay [7] is described as follows: qHTS of pediatric cancer cell lines to identify multiple opportunities for drug repurposing: Confirmatory screen for LAN-5 cells (AID 1347113). Further: nearly all actives have a fitted effect of over 65% in size. Further: potency means the concentration at half of the fitted maximal effect. The gist of the method: as §2
Assay [8] in a line: qHTS of pediatric cancer cell lines to identify multiple opportunities for drug repurposing: Confirmatory screen for NB-EBc1 cells (AID 1347115).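 Further: cells exposed to compound for 48 h before the viability read; nearly all actives have a fitted effect of over 45% in size.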 Further: potency means the concentration at half of the fitted maximal effect. In short, it runs like this:
as §2

Assay [9] is described as follows: qHTS of pediatric cancer cell lines to identify multiple opportunities for drug repurposing: Confirmatory screen for BT-37 cells (AID 1347117). Further: potency means the concentration at half of the fitted maximal effect; nearly all actives have a fitted effect of over 55% in size. The gist of the method:
as §2

Assay [10] can be described thus: qHTS of pediatric cancer cell lines to identify multiple opportunities for drug repurposing: Confirmatory screen for TC32 cells (AID 1347118).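 Further: potency means the concentration at half of the fitted maximal effect; cells exposed to compound for 48 h before the read; nearly all actives have a fitted effect of over 65% in size.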 In short, it runs like this: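 TC32 cells, 500-1,000/well in growth medium, compound-treated 48 h at 37 °C; viability from CellTiter-Glo luminescence. Primary screen: MIPE 11-point (0.78 nM–46 µM final), NPC 8-point (0.59 nM–46 µM final); confirmatory at 11-point dilutions.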

A short description of assay [11]: qHTS of pediatric cancer cell lines to identify multiple opportunities for drug repurposing: Confirmatory screen for MG 63 (6-TG R) cells (AID 1347119). Further: potency means the concentration at half of the fitted maximal effect; nearly all actives have a fitted effect of over 55% in size. In short, it runs like this:
as §2

Assay [12] is described as follows: qHTS of pediatric cancer cell lines to identify multiple opportunities for drug repurposing: Confirmatory screen for control Hh wild type fibroblast cells (AID 1347121). Further: nearly all actives have a fitted effect of over 70% in size. The gist of the method:
as §2

Assay [13] is described as follows: qHTS of pediatric cancer cell lines to identify multiple opportunities for drug repurposing: Confirmatory screen for Rh41 cells (AID 1347123).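 Further: potency means the concentration at half of the fitted maximal effect; 48 h compound exposure; nearly all actives have a fitted effect of over 60% in size.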 In short, it runs like this:
as §2

Assay [14] is described as follows: qHTS of pediatric cancer cell lines to identify multiple opportunities for drug repurposing: Confirmatory screen for Saos-2 cells (AID 1347127). Further: potency means the concentration at half of the fitted maximal effect; nearly all actives have a fitted effect of over 60% in size. The gist of the method:
as §2

Assay [15] can be described thus: qHTS of pediatric cancer cell lines to identify multiple opportunities for drug repurposing: Confirmatory screen for OHS-50 cells (AID 1347128). In short, it runs like this:
as §2

Assay [16] can be described thus: qHTS of pediatric cancer cell lines to identify multiple opportunities for drug repurposing: Confirmatory screen for NB1643 cells (AID 1347109). Further: potency means the concentration at half of the fitted maximal effect; nearly all actives have a fitted effect of over 45% in size. In short, it runs like this: as §2
The nature of assay [17]: qHTS of pediatric cancer cell lines to identify multiple opportunities for drug repurposing: Confirmatory screen for DAOY cells (AID 1347114). Further: potency means the concentration at half of the fitted maximal effect; nearly all actives have a fitted effect of over 65% in size. In short, it runs like this:
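Viability measured as metabolically active cells via CellTiter-Glo luminescence following 48 hours of compound exposure, 11-point dilutions in confirmatory testing. 500-1,000 cells/well plated 5 hours before dosing; controls were DMSO and 2.3 µM bortezomib.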

Assay [18] is described as follows: qHTS of pediatric cancer cell lines to identify multiple opportunities for drug repurposing: Confirmatory screen for U-2 OS cells (AID 1347122). Further: nearly all actives have a fitted effect of over 65% in size. Further: potency means the concentration at half of the fitted maximal effect. In short, it runs like this: as §2
The nature of assay [19]: qHTS of pediatric cancer cell lines to identify multiple opportunities for drug repurposing: Confirmatory screen for BT-12 cells (AID 1347112). In short, it runs like this:
as §2

On to `Cc1cccc(N(C)C(=S)Oc2ccc3c(c2)CCC3)c1`, for which the Potency entry in [1], in assay [2], in assay [3] and in assay [4] was “inactive” each time.
Turning to `CCCC(=O)c1cc(O)c(O)cc1O`, the Potency entry in [1], in assay [2], in assay [3] and in assay [4] was “inactive” each time.
For the molecule `CCN(CC)C(=O)C1CN2CCc3cc(OC)c(OC)cc3C2CC1OC(C)=O` (stereo unspecified), the Potency entry in assay [1], in [2], in [3] and in assay [4] was “inactive” in each case.
As to `CCCCN(CCN(CCCC)C(=O)N1CCOCC1)C(=O)N1CCOCC1`, the Potency entry in assay [1], in assay [5] and in [3] was “inactive” throughout.
With `O=C(CS(=O)Cc1ccco1)NC/C=C\COc1cc(CN2CCCCC2)ccn1` (stereo unspecified), the Potency entry in [1], in [2] and in assay [4] was “inactive” each time.
Turning to `Cc1ccc(C(C)OC(=O)C2(C)CCC(C(=O)O)C2(C)C)cc1` (stereo unspecified), the Potency result in assay [1], in assay [2], in [3] and in [4] was “inactive” each time.
With `Nc1ncnc2nc[nH]c12`, the Potency result in assay [1], in [2], in [3] and in assay [4] was “inactive” each time.
On to `O=C(Nc1ccc(Cl)cc1)Nc1ccc(Cl)c(Cl)c1`, for which, in [1], the Potency was 23.7 µM (active). Moreover, the Potency entry in assay [5] is “inactive”.
As for `O=C(O)CCCC[C@@H]1SC[C@@H]2NC(=O)N[C@@H]21`, the Potency entry in assay [1], in [2], in [3] and in assay [4] was “inactive” each time.
Consider `CCC1(c2cnc[nH]2)Cc2ccccc2C1`, for which the Potency result in assay [1], in assay [2], in assay [3], in assay [4], in assay [6] and in assay [7] was “inactive” throughout. For the same molecule, the Potency result in assay [12] and in [15] was “inactive” throughout. For the same molecule, the Potency in assay [8] is 20.8 µM (active); in [9], 10.4 µM (active); in assay [10] it was 4.14 µM (active); in assay [11], 14.7 µM (active); in [13], 16.5 µM (active); in [14], 9.27 µM (active).
For the molecule `Cc1onc(-c2c(Cl)cccc2Cl)c1C(=O)Cl`, the Potency entry in [1], in assay [5], in assay [3] and in assay [4] was “inactive” in each case.
On to `CC(=O)O[C@H]1CC[C@@]2(C)C(=CC[C@@H]3[C@@H]2CC[C@]2(C)C(C(C)=O)=CC[C@@H]32)C1`, for which the Potency result in assay [1], in [5] and in assay [3] was “inactive” each time.
Turning to `CN1CC[C@H](c2c(O)cc(O)c3c(=O)cc(-c4ccccc4Cl)oc23)[C@H](O)C1`, the Potency in assay [1] is 0.596 µM (active). The Potency entry in [5] and in [3] was “inactive” in each case.
Regarding `CC(=O)O[C@@H]1CC2C3CCc4cc(OC(=O)c5ccccc5)ccc4C3CCC2(C)[C@H]1OC(C)=O` (stereo partly specified), the Potency entry in assay [1], in [2], in assay [3] and in assay [4] was “inactive” in each case.
As for `CCN1CCN(c2cc(-c3ccc(F)cc3)c3c(n2)CCCCCC3)CC1`, the Potency entry in [1], in assay [2], in assay [3] and in assay [4] was “inactive” each time.
Regarding `CCCCCCCCCCCCCCCCCCNC(=O)OC1CCN(C(=O)OC[C@H](COC(=O)N(Cc2cccc[n+]2CC)C(=O)c2ccccc2OC)OC)CC1`, in assay [1], the Potency was 23.7 µM (active). Besides, the Potency result in [5] is “inactive”.
As to `O=C(Nc1ccc(S(=O)(=O)N2CCOCC2)cc1)c1cc(Cl)ccc1NS(=O)(=O)c1ccc(Cl)s1`, the Potency result in [1], in [2], in assay [3] and in [4] was “inactive” in each case.
As for `C[C@H](N)C(=O)N[C@@H](C)C(=O)NC1[C@H]2CN(c3nc4c(cc3F)c(=O)c(C(=O)O)cn4-c3ccc(F)cc3F)C[C@@H]12` (stereo partly specified), the Potency entry in assay [1], in assay [5], in [3] and in assay [4] was “inactive” throughout.
Take `CN=C(N)NC(=O)Nc1c(C)cccc1C`: the Potency result in assay [1], in assay [5], in assay [3] and in assay [4] was “inactive” throughout.
As to `OC1(c2ccc(Cl)c(C(F)(F)F)c2)CCN(CCCC(c2ccc(F)cc2)c2ccc(F)cc2)CC1`, the figures for the Potency in [1], in assay [2] and in [4] were 21.1 µM (active), 13.3 µM (active) and 16.8 µM (active), respectively.
For the molecule `Cc1nc(C2CCCCC2)c(-c2ccc(S(N)(=O)=O)c(F)c2)o1`, the Potency result in assay [1], in assay [2], in [3] and in [4] was “inactive” in each case.
Regarding `O=C(c1ccccc1)c1ccccc1`, the Potency result in assay [1], in assay [2], in assay [3] and in assay [4] was “inactive” in each case.
Take `CCCC(=O)O[C@]1(C(=O)CC)CC[C@H]2[C@@H]3CCC4=CC(=O)CC[C@]4(C)[C@H]3[C@@H](O)C[C@@]21C`: the Potency entry in assay [1], in [5] and in assay [3] was “inactive” throughout.
With `CC(C)=CCC/C(C)=C/CC/C(C)=C/C(=O)OCC(=O)[C@@]1(O)CC[C@H]2[C@@H]3CCC4=CC(=O)C=C[C@]4(C)[C@H]3[C@@H](O)C[C@@]21C`, the Potency result in assay [1], in [2], in assay [3], in assay [4] and in [8] was “inactive” each time. The Potency in assay [16] was 23.3 µM (active); in [17], 20.8 µM (active); in assay [18] it was 20.8 µM (active); in [13], 16.5 µM (active); in assay [14], 18.5 µM (active).
With `CCc1cc(S(=O)(=O)O)c2cc(C(C)C)cccc1-2`, the Potency result in assay [1], in [5], in assay [3] and in assay [4] was “inactive” in each case.
In the case of `O=[N+]([O-])c1ccc(O)c2ncccc12`, the Potency in assay [1] is 5.31 µM (active); in assay [2] it was 6.68 µM (active); in assay [16] it was 14.7 µM (active); in assay [19], 20.8 µM (active); in [7], 9.27 µM (active); in assay [8] it was 7.37 µM (active). Moreover, the Potency in [9] was 7.37 µM (active); in assay [10], 5.85 µM (active). In addition, the Potency entry in [18] was “inactive”.
As for `CCN(CC)CCOc1ccc(/C(=C(\Cl)c2ccccc2)c2ccccc2)cc1`, in assay [1], the Potency is 23.7 µM (active). Moreover, the Potency result in [5] and in assay [3] was “inactive” throughout.
Consider `COc1cc2c(cc1OC)C(=O)CC2`, for which the Potency entry in [1], in assay [2], in [3] and in assay [4] was “inactive” in each case.
As for `CC(C)CCCC(C)NCCC(C)C` (stereo unspecified), the Potency entry in assay [1], in assay [5], in [3] and in assay [4] was “inactive” each time.
Regarding `CCOC(=O)[C@H](CCc1ccccc1)N[C@@H](C)C(=O)N(CC(=O)O)C1Cc2ccccc2C1`, the Potency result in [1] and in [5] was “inactive” throughout.
`CCC(=O)Oc1ccc2c(c1)CC[C@@H]1[C@@H]2CC[C@@]2(C)[C@H]1C[C@@H](OC(=O)CC)[C@@H]2OC(=O)CC`: the Potency entry in assay [1], in [2], in assay [3] and in assay [4] was “inactive” throughout.
Regarding `COC(=O)C1=C(C)NC(C)=C(C(=O)OCCc2ccc(N3CCN(C(c4ccccc4)c4ccccc4)CC3)cc2)C1c1cccc([N+](=O)[O-])c1` (stereo unspecified), the Potency result in [1], in assay [2] and in assay [4] was “inactive” each time.
With `O=C1Nc2cc(Cl)ccc2Oc2ccccc21`, the Potency result in assay [1], in [5] and in assay [4] was “inactive” throughout.
Regarding `CN(C)C(=O)CNC(=O)Cc1ccccc1`, the Potency entry in assay [1], in [5] and in [4] was “inactive” each time.
